From PubChem BioAssay (NCATS)
Values joined by “and” are separate entries in the source; they are usually repeats but may differ in a detail not shown here. Equal values may be shown once. Inconclusive results are not listed. Active and inactive are the calls of the source. Calls come from the whole dose curve; as a rule, active = well fitted curve in the direction sought with a large enough effect; inconclusive = small, poorly fitted or top-dose-only effect, or another doubt; inactive = no such curve, though single readings can be large; an effect the other way counts as inactive or inconclusive.

Tests used:
[1] = Viability qHTS for spleen associated tyrosine kinase inhibitor (SYKi) drug resistant MV4-11 cells (AID 1963824); note: nearly all actives have a fitted effect of over 35% in size; note: potency is the fitted concentration of half-maximal effect
In short: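 SYK inhibitor-resistant MV4-11 AML cells, 500 per well, added to predispensed compounds and incubated 72 hr at 37 C, 5% CO2. Viability measured by CellTiter-Glo luminescence after 10 min at room temperature.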

[2] = Quantitative highthroughput screen to assess conditional lethalithy of NOMO1 cells grown in RPMI1640 with untreated serum (RPMI+s) (AID 1963876); note: nearly all actives have a fitted effect of over 35% in size; note: potency is the fitted concentration of half-maximal effect;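 for Viability: 100% = DMSO wells and 0% = empty wells without cells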
In short: (§1)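 Each medium arm—HPLM with 10% dialyzed FBS, or RPMI1640 with 5 mM glucose and 10% untreated or dialyzed FBS—was screened against an 11-point, 3-fold compound titration for 48 h at 37 °C, with CellTiter-Glo luminescence as endpoint.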

[3] = Quantitative highthroughput screen to assess conditional lethalithy of NOMO1 cells grown in RPMI1640 with dialyzed fetal bovine serum (RPMI+ds) (AID 1963877); note: nearly all actives have a fitted effect of over 30% in size; note: potency is the fitted concentration of half-maximal effect;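 for Viability: series mostly up to about 46 µM; 100% = DMSO control wells and 0% = empty wells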
In short: as §1

[4] = Quantitative highthroughput screen to assess conditional lethalithy of NOMO1 cells grown in Human Plasma-Like Medium with dialyzed fetal bovine serum (HPLM+ds) (AID 1963878); note: nearly all actives have a fitted effect of over 35% in size; note: potency is the fitted concentration of half-maximal effect;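 for Viability: 100% = DMSO wells and 0% = empty wells on each plate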
In short: as §1

[5] = Quantitative highthroughput screen to assess conditional lethalithy of P12 Ichikawa cells grown in Human Plasma-Like Medium with dialyzed fetal bovine serum (HPLM+ds) (AID 1963879); settings: Potency: viability; note: nearly all actives have a fitted effect of over 35% in size; note: potency is the fitted concentration of half-maximal effect; for Viability: series mostly up to about 46 µM
In short: as §1

[6] = Quantitative highthroughput screen to assess conditional lethalithy of P12 Ichikawa cells grown in RPMI1640 with dialyzed fetal bovine serum (RPMI+ds) (AID 1963880); settings: Potency: P12-Ichikawa viability; note: nearly all actives have a fitted effect of over 35% in size; note: potency is the fitted concentration of half-maximal effect;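 for Viability: 100% = DMSO wells and 0% = empty wells on each plate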
In short: as §1

[7] = Quantitative highthroughput screen to assess conditional lethalithy of P12 Ichikawa cells grown in RPMI1640 with untreated serum (RPMI+s) (AID 1963881); settings: Potency: viability; note: nearly all actives have a fitted effect of over 35% in size; note: potency is the fitted concentration of half-maximal effect;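 for Viability: series mostly up to about 46 µM; 100% = DMSO wells and 0% = empty wells without cells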
In short: as §1

[8] = Quantitative highthroughput screen to assess conditional lethalithy of SEM cells grown in Human Plasma-Like Medium with dialyzed fetal bovine serum (HPLM+ds) (AID 1963882); note: nearly all actives have a fitted effect of over 35% in size; note: potency is the fitted concentration of half-maximal effect; for Viability: series mostly up to about 46 µM
In short: as §1

[9] = Quantitative highthroughput screen to assess conditional lethalithy of SEM cells grown in RPMI1640 with unreated serum (RPMI+s) (AID 1963883); note: nearly all actives have a fitted effect of over 35% in size; note: potency is the fitted concentration of half-maximal effect;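 for Viability: 100% = DMSO wells and 0% = empty wells without cells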
In short: as §1

[10] = Quantitative highthroughput screen to assess conditional lethalithy of SEM cells grown in RPMI1640 with dialyzed fetal bovine serum (RPMI+ds) (AID 1963884); note: nearly all actives have a fitted effect of over 35% in size; note: potency is the fitted concentration of half-maximal effect;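 for Viability: series mostly up to about 46 µM; 100% = DMSO control wells and 0% = empty wells without cells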
In short: as §1

[11] = Cellular viability qHTS for adrenocortical cancer (ACC) cell line SW-13 (AID 1963989); settings: SW-13 ACC cells viability, CellTiter-Glo, 48 h; activity (max response): stronger effect = lower value; note: nearly all actives have a fitted effect of over 65% in size; note: potency is the fitted concentration of half-maximal effect;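 for activity (max response): cells grown in serum-free medium with ITS supplement; % is set by controls: 0 for no effect and ±100 for the full control effect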
In short: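 SW-13 cells in ITS-supplemented serum-free DMEM were plated overnight, then exposed for 48 h at 37C to compound titrations (up to 46 uM final). Viability was read by CellTiter-Glo luminescence; four-parameter logistic fits gave IC50 and efficacy.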

[12] = Cellular viability qHTS for adrenocortical cancer (ACC) cell line NCI-H295R (AID 1963990);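 note: 0% = DMSO only wells and -100% = full killing with cytotoxic reference compound; nearly all actives have a fitted effect of over 60% in size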
In short: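 Luminescent ATP read-out (CellTiter-Glo, 20 min RT) after 48 h drug exposure of NCI-H295R cells; a titration up to 46 uM final. Data normalized to doxorubicin (100% inhibition) and DMSO (0%); 4-parameter fit gives IC50, max response.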

C[C@@H]1O[C@@H](O[C@H]2[C@H](O[C@H]3[C@H](O[C@H]4CC[C@@]5(C)C(CC[C@]6(C)C5CC=C5[C@@H]7CC(C)(C)C[C@@H](O)[C@]7(C)CC[C@]56C)C4(C)C)O[C@H](C(=O)O)[C@@H](O)[C@@H]3O)O[C@H](C(=O)O)[C@H](O)[C@@H]2O)[C@H](O)[C@H](O)[C@H]1O (stereo partly drawn)
inactive: viability, % of control [1] 89.8% [at 9.25 µM]

NC(=O)c1ccc(-c2nc(-c3ccc4c(c3)OCO4)c(-c3ccccn3)[nH]2)cc1
active: Potency [1] 11600 nM
inactive: Potency [2] | Potency [3] | Potency [4] | Potency [5] | Potency [6] | Potency [7] | Potency [8] | Potency [9] | Potency [10] | activity (max response) [11] -5.02% | Potency [12]

C[C@]12CC[C@@H]3c4ccc(O)cc4C[C@@H](CCCCCCCCCS(=O)CCCC(F)(F)C(F)(F)F)[C@H]3[C@H]1CC[C@H]2O (stereo partly drawn)
inactive: Potency [2] | Potency [3] | Potency [4] | Potency [5] | Potency [6] | Potency [7] | Potency [8] | Potency [9] | Potency [10] | activity (max response) [11] -14.8%
active: Potency [1] 4680 nM

CCCCCCCCCCCCCC(=O)N[C@H](CO)[C@H](O)c1ccc([N+](=O)[O-])cc1
active: Potency [1] 23500 nM | Potency [2] 2350 nM | Potency [3] 2640 nM | Potency [4] 1660 nM | Potency [5] 3720 nM | Potency [6] 2640 nM | Potency [7] 2350 nM | Potency [8] 1320 nM | Potency [9] 743 nM | Potency [10] 1320 nM
inactive: activity (max response) [11] 0.392% | Potency [12]

O=C(O)c1nc(=O)[nH]c(=O)[nH]1
inactive: Potency [1] | Potency [2] | Potency [3] | Potency [4] | Potency [5] | Potency [6] | Potency [7] | Potency [8] | Potency [9] | Potency [10] | activity (max response) [11] -18% | Potency [12]

Cn1c(=O)c(F)c(Nc2ccc(I)cc2F)c2c(=O)n(CC(O)CO)cnc21 (stereo not drawn)
active: Potency [1] 25.9 nM

CCc1cncnc1N1CCN(Cc2nc3ccc(C(F)(F)F)cc3[nH]2)CC1
active: Potency [1] 5900 nM
inactive: Potency [2] | Potency [3] | Potency [4]

Nc1nccc(-c2ccc3noc(-c4ccc(Cl)cc4)c3c2)n1
active: Potency [1] 8330 nM
inactive: Potency [2] | Potency [3] | Potency [4] | Potency [5] | Potency [6] | Potency [7] | Potency [8] | Potency [9] | Potency [10] | activity (max response) [11] -6.01% | Potency [12]

C=CC(=O)Nc1cccc(Nc2nc(Nc3ccccc3)ncc2C)c1
active: Potency [1] 651 nM

C=C1[C@H](OC(C)=O)[C@H]2[C@@H](OC(C)=O)[C@](C)(OC(C)=O)C[C@]2(OC(C)=O)C(=O)[C@H](C)/C=C/C(C)(C)C(=O)[C@H](OC(=O)C(C)CC)[C@H]1OC(C)=O (stereo partly drawn)
inactive: Potency [1]

CC(C)(c1ccc(O)cc1)c1ccc(O)cc1
active: Potency [1] 27900 nM

CC(C)C(=O)Oc1ccc(CO)cc1[C@H](CCN(C(C)C)C(C)C)c1ccccc1
inactive: Potency [1] | Potency [2] | Potency [3] | Potency [4] | Potency [5] | Potency [6] | Potency [7]

C=C1CC/C=C(/CO)C(=O)C[C@@H]2[C@@H]1CC2(C)C
inactive: Potency [1]

O=C(Nc1cccc(Br)c1)c1cccc(S(=O)(=O)N2CCCCCC2)c1
inactive: Potency [2] | Potency [3] | Potency [4] | Potency [5]
active: Potency [1] 5250 nM

CC(C)(O)CCc1ccc(OCc2cc(-c3cccc(OC(F)F)c3)c3ncccc3c2)cc1
inactive: Potency [2] | Potency [3] | Potency [4] | Potency [5] | Potency [6] | Potency [7] | Potency [8] | Potency [9] | Potency [10]
active: Potency [1] 16600 nM

COc1ccc(C[C@H]2COC(=O)[C@@H]2Cc2ccc(O[C@@H]3O[C@H](CO)[C@@H](O)[C@H](O)[C@H]3O)c(OC)c2)cc1OC
active: Potency [1] 1420 nM

Cc1cc(NC(=O)Nc2ccc(N(C)C)cc2)c2cc(F)cc(F)c2n1
inactive: Potency [2] | Potency [3] | Potency [4] | Potency [5] | Potency [6] | Potency [7] | Potency [8] | Potency [9] | Potency [10] | activity (max response) [11] -2.18% | Potency [12]
active: Potency [1] 10200 nM

CN(CCOc1ccc(CC2SC(=O)NC2=O)cc1)c1ccccn1 (stereo not drawn)
inactive: Potency [2] | Potency [3] | Potency [4] | Potency [5] | Potency [6] | Potency [7] | Potency [8] | Potency [9] | Potency [10] | activity (max response) [11] -2.77% and -12.8% | Potency [12]
active: Potency [1] 13300 nM

CN1C(=O)c2sccc2N(C)c2nc(Nc3ccc(S(N)(=O)=O)cc3)ncc21
active: Potency [1] 468 nM | Potency [2] 10500 nM | Potency [3] 13200 nM | Potency [4] 9330 nM | Potency [5] 2630 nM | Potency [6] 2340 nM | Potency [7] 2630 nM | Potency [8] 2630 nM | Potency [9] 2340 nM | Potency [10] 2340 nM | Potency [11] 20000 nM

CCN(CC)CCOc1ccc(Nc2ncc3cc(-c4c(Cl)cccc4Cl)c(=O)n(C)c3n2)cc1
active: Potency [1] 118 nM | Potency [2] 2640 nM | Potency [3] 2960 nM | Potency [4] 2640 nM | Potency [5] 3720 nM | Potency [6] 3320 nM | Potency [7] 2960 nM | Potency [8] 1660 nM | Potency [9] 1050 nM | Potency [10] 2350 nM | Potency [11] 1000 nM
